Screens deposited in PubChem BioAssay by Broad Institute.
EWS-Fli inh: EWS/Fli-driven NR0B1 reporter inhibitors, primary screen, A673 cells, NR0B1 luciferase, luminescence, MLPCN library. AID 651661, 2012. viability-normalised. 0.67% of 350,000 active. inhibition, % at 12.6 µM;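 active = mean inhibition of at least 50% after viability correction, with every replicate also passing that limit; inconclusive = mean reaches 50% but only one of two replicates passes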;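 note: firefly luciferase signal divided by Alamar Blue viability fluorescence both relative to DMSO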
TRPM1 prom inh: inhibitors of MITF-dependent TRPM1 promoter reporter, primary screen, cell-based, SK-MEL-5, single point, luciferase | SK-MEL-5 TRPM1 promoter luciferase, 24 h | inhibition, % at 12.5 µM | 0.83% of 330,000 active | AID 488899, 2010;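 active = mean inhibition across replicates of 60% or more, whatever share of single replicates reaches that level; inconclusive = some that reach 60%, reason not given; inactive = mean inhibition across replicates below 60%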
EBV LMP1 NFkB: EBV LMP1-driven NF-kappaB luciferase reporter inhibitors, primary screen, cell-based, luminescence, single point | inhibition, % at 12.5 µM | LMP1-induced NF-kappaB luciferase reporter cells | AID 504558, 2011 | 0.69% of 350,000 active; in the data active = inhibition above about 41%; inconclusive = no clear call, values can overlap the other calls;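 note: 0% = neutral control wells and 100% = reference inhibitor control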
LGR2 inh: inhibitors of bursicon-induced LGR2 CRE-luciferase signal, primary screen, cell-based, HEK293, CRE-luciferase reporter, bursicon stimulation; 0.35% of 380,000 active; Drosophila bursicon receptor LGR2 (rickets); inhibition, % at 9.99 µM; bursicon-stimulated, 4 h; AID 720647, 2013;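 active = drop in luminescence signal, shown as inhibition above about 50% in the replicate tests, limit read from the data, passing the limit was not always enough; inconclusive = probably only some replicates passing the limit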;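 note: agonist challenge used bursicon conditioned medium at about half maximal strength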
Shn3 inh set2: reduction of Shn3 3'UTR firefly luciferase signal, primary screen, Schnurri-3 inhibitor project, cell-based, Clone20 osteoblasts, set 2 | Clone20 osteoblast Shn3 3'UTR firefly luciferase, 24 h | AID 588674, 2011 | inhibition, % at 12.5 µM | 0.52% of 360,000 active;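 active = mean inhibition of at least 75% with every replicate also reaching 75%; inconclusive = mean inhibition at least 75% but some replicate below; inactive = mean inhibition below 75%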;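 note: 0% = median of neutral control wells and 100% = pilot-screen positive control compound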
PAX8 inh HTS: inhibitors of PAX8-driven TPO luciferase reporter, primary screen, RMG-I cells, single concentration; SteadyGlo, 24 h; 1.2% of 360,000 active; inhibition, % at 12.6 µM;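 active = mean replicate inhibition at least 60% with every replicate also reaching 60%; inconclusive = only one of the two criteria is met; inactive = mean below 60% and not all replicates reaching 60%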;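 note: luciferase light reporting Pax8 driven TPO promoter activity; plate controls were median of neutral control wells for no effect and mitoxantrone controls for full effect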
Numbers without * were called inactive; ? = inconclusive; / = no result shown. Compounds with a hit are over-represented: about 2.2% of the library has one in this group of screens.

SMILES | EWS-Fli inh | TRPM1 prom inh | EBV LMP1 NFkB | LGR2 inh | Shn3 inh set2 | PAX8 inh HTS
O=C(N/N=C/c1cccc2ccccc12)c1cc(C2CC2)[nH]n1 | -68 | -52 | 53* | -27 | -24 | -10
CN(C)C(=O)c1ccc(NC(=O)c2cc(-c3ccco3)nc3ccccc23)cc1 | -1 | -7 | -8 | 0 | 9 | -8
CC1=CC(C)(C)N2C(=O)C(=Nc3ccc(O)cc3)c3cccc1c32 | 30 | 78* | -4 | 10 | 3 | 9
C[C@@H]1CN([C@H](C)CO)C(=O)Cc2cc(NC(=O)Nc3cccc4ccccc34)ccc2O[C@@H]1CN(C)S(=O)(=O)c1ccc(Cl)cc1 | 13 | / | / | 6 | / | 11
Cc1ccc(Nc2nc(N)c3ccccc3n2)cc1C | 44 | 6 | 18 | 81* | 32 | -12
COc1ccc(NC(=O)C(=O)NCC2CCCN2S(=O)(=O)c2ccc(C)cc2)cc1 (stereo unspecified) | 56* | 72* | 5 | -11 | 50 | 104*
COC(=O)c1ccsc1NC(=O)CCS(=O)(=O)c1ccc(Cl)cc1 | -10 | 3 | 2 | 5 | 3 | 83*
CCCN1[C@@H]2c3ccc(-c4cccc(C(=O)N(C)C)c4)c(=O)n3C[C@@H]2[C@@H](CO)[C@@H]1C(=O)NCCOC | -4 | / | / | -8 | / | -14
O=C(NC[C@@H]1CC[C@@H]2[C@@H](CN2C(=O)CN2CCOCC2)O1)NC1CCCCC1 | 6 | / | / | / | / | /
CCOc1cc(NCc2ccccc2)c2ncn(C(C)C)c2c1 | 2 | 0 | -50 | -6 | 3 | 77*
Cc1ccc(-n2nc(C)c3c(C)c(CCC(=O)Nc4ccc(CN5CCCC5)cc4)c(C)nc32)cc1 | 31 | 65* | -8 | -2 | -1 | 55
CCOc1ccc(-c2cc(CCCC(=O)Nc3cccc(OC)c3)no2)cc1 | 64* | ? | 47* | -17 | 22 | 1
Cc1ccc(C)c(N2CCN(S(=O)(=O)c3ccc4[nH]c(=O)ccc4c3)CC2)c1 | 13 | / | -7 | 17 | 94* | 12
Cc1cccc(C)c1Nc1nnc(SCC(=O)c2ccc(Br)s2)s1 | 75* | 0 | -5 | 11 | -6 | -13
CCCN(C)C[C@H]1OCCCC[C@@H](C)Oc2ccc(NC(=O)CCC(F)(F)F)cc2C(=O)N([C@H](C)CO)C[C@@H]1C | -2 | / | / | -33 | / | -2
Cc1[nH]n(-c2ccccc2)c(=O)c1N=Nc1cccc(C(=O)O)c1 | 62* | ? | 2 | 24 | 7 | 65*
COc1cccc(NC(=O)N2[C@@H]3CNC[C@H]2C3c2ccc(-c3cccc(OC)c3)cc2)c1 (stereo partly specified) | / | / | / | -25 | / | /
COc1ccc(C(c2sc3nc(C)nn3c2O)N2CCc3ccccc3C2)cc1 (stereo unspecified) | -2 | / | -2 | -14 | -1 | 14
COc1ccc(S(=O)(=O)N(C)C[C@@H]2OCCCC[C@H](C)Oc3ccc(NC(=O)CCCN(C)C)cc3C(=O)N([C@@H](C)CO)C[C@H]2C)cc1 | -12 | / | / | -13 | / | -11
Cc1ccc(S(=O)(=O)N(C)C[C@H]2Oc3ccc(NS(=O)(=O)c4ccccc4)cc3CC(=O)N([C@H](C)CO)C[C@@H]2C)cc1 | 8 | / | / | -9 | / | -6
CCOC(=O)/C(=C\c1ccc(N2CCC(c3ccccc3)=N2)cc1)C(C)=O | -3 | -79 | 88* | 22 | -12 | -134
COc1ccc(/C=C2\CN(Cc3ccccc3)C/C(=C\c3ccc(OC)c(O)c3)C2=O)cc1O | 62* | 98* | 86* | 33 | 96* | 90*
O=C1C=C(c2ccccc2)C[C@@H](c2ccc3c(c2)OCO3)C1 | -7 | 2 | 4 | -12 | 11 | -11
O=C(C[C@@H]1C[C@H]2c3cc(NS(=O)(=O)c4ccc(F)cc4)ccc3O[C@H]2[C@H](CO)O1)NCc1ccccc1 | -2 | / | / | -9 | / | 48
Clc1ccc(-c2nc(-c3ccncc3)no2)c(Cl)c1 | -56 | -76 | -22 | -70 | -110 | -185
CC(=O)N(Cc1ccc(F)cc1)C1=C(NCCc2ccccc2)C(=O)c2ccccc2C1=O | / | 104* | 76* | / | 38 | 105*
